In general, AC50 refers to the concentration giving half of the maximal activity seen.

Assay [1] is described as follows: ACEA_ER_80hr: ACEA Biosciences xCELLigence Real-Time Cell Analysis on Estrogen Receptor Agonism for Proliferation (AID 2282667; active means hit-call score of the fitted dose curve at least 0.9, where 1 is the maximum). The note with it: T47D proliferation, impedance (xCELLigence), 80 h. A digest of the protocol: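 T47D human breast cells were seeded on electrode plates, monitored overnight, then exposed continuously to compounds in eight-point 1:4 dilutions from 100 uM (max 0.5% DMSO). Impedance-based growth was read at 80 h, fitted upward relative to DMSO.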

The nature of assay [2]: ATG_CRE_CIS: Attagene CIS-FACTORIAL HepG2 Assay for human cAMP Responsive Element (CRE) binding protein 3 (AID 2282926). The note with it: HepG2 CRE cis-reporter, Attagene multiplexed mRNA; actives raise or lower the signal. A digest of the protocol: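 Capillary electrophoresis of 6-FAM-labelled, HpaI-digested PCR products quantified reporter transcripts. These came from HepG2 transiently transfected with cis-element reporters and exposed to test chemicals for 24 hours, with DMSO defining baseline activity.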

For assay [3], the target named is CCAAT/enhancer-binding protein beta (Homo sapiens) (UniProt P17676). Nature of the assay: ATG_C_EBP_CIS: Attagene CIS-FACTORIAL HepG2 Assay for human CCAAT/Enhancer Binding Protein (C/EBP) beta (AID 2282927). The settings on record: HepG2 Attagene cis-factorial transcription factor reporter; actives raise or lower the signal. A digest of the protocol: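 RT-PCR/capillary electrophoresis fluorescence of reporter mRNA, 24 h post-dose, in HepG2 cells carrying transfected cis-promoter reporter units. Bidirectional curve fitting against DMSO baseline captures gain or loss of signal.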
Chain of CCAAT/enhancer-binding protein beta (Homo sapiens) (P17676 whole entry, looked up): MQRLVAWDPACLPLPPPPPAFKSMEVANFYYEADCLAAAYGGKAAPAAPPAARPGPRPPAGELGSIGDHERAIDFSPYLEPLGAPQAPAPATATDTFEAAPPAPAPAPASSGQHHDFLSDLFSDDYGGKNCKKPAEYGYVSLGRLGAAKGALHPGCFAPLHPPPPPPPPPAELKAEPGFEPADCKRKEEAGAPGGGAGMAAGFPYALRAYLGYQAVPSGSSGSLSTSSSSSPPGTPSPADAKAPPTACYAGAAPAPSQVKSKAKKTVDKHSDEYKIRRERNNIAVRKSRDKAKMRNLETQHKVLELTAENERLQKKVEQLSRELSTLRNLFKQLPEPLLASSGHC

Assay [4] can be described thus: ATG_CMV_CIS: Attagene CIS-FACTORIAL HepG2 Assay for human CMV (Internal Marker) (AID 2282928).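 Further: endpoint acts as a background internal control marker rather than a target.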 The settings on record: HepG2 CMV promoter reporter, transcription factor profiling; actives raise or lower the signal. The gist of the method: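 Fluorescence intensity of RT-PCR-derived reporter fragments, resolved by capillary electrophoresis, gives the signal. HepG2 liver cells bearing transfected cis-element reporters were treated 24 h; activity in either direction was fit relative to DMSO-treated controls.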

The nature of assay [5]: ATG_DR4_LXR_CIS: Attagene CIS-FACTORIAL HepG2 Assay for human Liver X Receptor (LXR), DR4 submotif (AID 2282929). The settings on record: HepG2 Attagene DR4 cis-reporter, mRNA transcription; actives raise or lower the signal. A digest of the protocol:
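HepG2, transient MRTU transfection, cis-element (DR4) promoter; 24 h compound exposure; total RNA → oligo(dT) RT → PCR → 6-FAM primer extension → HpaI cut → CE. Gain/loss vs DMSO, bidirectional fit.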

The target of assay [6] is Aryl hydrocarbon receptor (Homo sapiens) (UniProt P35869). Nature of the assay: ATG_Ahr_CIS: Attagene CIS-FACTORIAL HepG2 Assay for human Aryl Hydrocarbon Receptor (Ahr) (AID 2282930). The settings on record: HepG2 AhR cis-factorial reporter transcription; actives raise or lower the signal. A digest of the protocol:
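HepG2 cells transiently transfected with cis-element-driven multiplexed reporter transcription units; endogenous transcription factor activity measured as reporter mRNA 24 h after dosing. RT-PCR, 6-FAM labelling, HpaI digestion, capillary electrophoresis; bidirectional fitting versus DMSO baseline.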

The nature of assay [7]: ATG_AP_1_CIS: Attagene CIS-FACTORIAL HepG2 Assay for human Activator Protein 1 (AP-1) (AID 2282931). The settings on record: HepG2 Attagene cis-factorial AP-1 reporter mRNA; actives raise or lower the signal. A digest of the protocol:
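Transient MRTU transfection of HepG2 → 24 h chemical treatment → RNA isolation, RT-PCR, 6-FAM labelling, HpaI digest → capillary electrophoresis. Fit: bidirectional, DMSO negative control.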

A short description of assay [8]: ATG_AP_2_CIS: Attagene CIS-FACTORIAL HepG2 Assay for human Activator Protein 2 (AP-2) (AID 2282932). The settings on record: HepG2 AP-2 cis-reporter, Attagene transcription factor profiling; actives raise or lower the signal. A digest of the protocol: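 Assay in transfected HepG2 with promoter-regulated reporters, 24 h incubation after dosing. Signal is reporter mRNA fluorescence (RT-PCR, capillary electrophoresis), analysed for both increases and decreases relative to DMSO controls.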

Assay [9] is described as follows: ATG_BRE_CIS: Attagene CIS-FACTORIAL HepG2 Assay for human Bone Morphogenetic Protein (BMP) Response Element (BRE) (AID 2282933). The note with it: HepG2 BMP response element reporter, Attagene transcription factor profiling; actives raise or lower the signal. A digest of the protocol:
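Transient MRTU transfection of human HepG2 liver cells; 24 h compound treatment; total RNA isolated, reverse-transcribed, PCR-amplified, 6-FAM labelled, HpaI-cut, capillary electrophoresis. DMSO = negative control/baseline, bidirectional fit.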

The target of assay [10] is Retinoic acid receptor alpha (Homo sapiens) (UniProt P10276). The experiment in a line: ATG_DR5_RAR_CIS: Attagene CIS-FACTORIAL HepG2 Assay for human Retinoic Acid Receptor Alpha (RARE), DR5 submotif (AID 2282934).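 On AC50: reporter responds to endogenous RAR alpha beta and gamma in HepG2 not RARA alone.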 The settings on record: HepG2 Attagene cis-factorial RARE DR5 reporter, mRNA; actives raise or lower the signal. The gist of the method: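 HepG2 cells transiently transfected with multiplexed reporter units under cis (DR5 RARE) promoters, so endogenous transcription factor activity is measured. After 24 h compound exposure, reporter mRNA is quantified by RT-PCR with fluorescent labelling and capillary electrophoresis; bidirectional fitting versus DMSO.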
Chain of Retinoic acid receptor alpha (Homo sapiens) (P10276 whole entry, looked up): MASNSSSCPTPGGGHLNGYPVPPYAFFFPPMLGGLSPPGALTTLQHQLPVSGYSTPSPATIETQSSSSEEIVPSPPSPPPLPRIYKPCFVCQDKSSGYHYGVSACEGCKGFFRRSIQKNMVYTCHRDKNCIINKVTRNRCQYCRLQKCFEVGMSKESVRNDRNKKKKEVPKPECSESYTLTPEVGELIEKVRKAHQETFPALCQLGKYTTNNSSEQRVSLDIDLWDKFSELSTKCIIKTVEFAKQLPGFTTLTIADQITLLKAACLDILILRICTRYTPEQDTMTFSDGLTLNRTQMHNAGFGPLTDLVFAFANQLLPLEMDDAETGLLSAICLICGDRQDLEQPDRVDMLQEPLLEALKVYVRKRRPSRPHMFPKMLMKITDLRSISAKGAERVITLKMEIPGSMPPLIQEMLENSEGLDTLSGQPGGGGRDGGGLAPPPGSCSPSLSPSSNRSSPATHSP

Values joined by “and” are separate entries in the source; they are usually repeats but may differ in a detail not shown here. Equal values may be shown once. Inconclusive results are not listed. A structure can be active in one record and inactive in another. Active and inactive are the calls of the source. How the source made its calls, unless noted: active means hit-call score of the fitted dose curve at least 0.9, where 1 is the maximum; inactive means score below 0.9.

Chain of Aryl hydrocarbon receptor (Homo sapiens) (P35869 whole entry, looked up): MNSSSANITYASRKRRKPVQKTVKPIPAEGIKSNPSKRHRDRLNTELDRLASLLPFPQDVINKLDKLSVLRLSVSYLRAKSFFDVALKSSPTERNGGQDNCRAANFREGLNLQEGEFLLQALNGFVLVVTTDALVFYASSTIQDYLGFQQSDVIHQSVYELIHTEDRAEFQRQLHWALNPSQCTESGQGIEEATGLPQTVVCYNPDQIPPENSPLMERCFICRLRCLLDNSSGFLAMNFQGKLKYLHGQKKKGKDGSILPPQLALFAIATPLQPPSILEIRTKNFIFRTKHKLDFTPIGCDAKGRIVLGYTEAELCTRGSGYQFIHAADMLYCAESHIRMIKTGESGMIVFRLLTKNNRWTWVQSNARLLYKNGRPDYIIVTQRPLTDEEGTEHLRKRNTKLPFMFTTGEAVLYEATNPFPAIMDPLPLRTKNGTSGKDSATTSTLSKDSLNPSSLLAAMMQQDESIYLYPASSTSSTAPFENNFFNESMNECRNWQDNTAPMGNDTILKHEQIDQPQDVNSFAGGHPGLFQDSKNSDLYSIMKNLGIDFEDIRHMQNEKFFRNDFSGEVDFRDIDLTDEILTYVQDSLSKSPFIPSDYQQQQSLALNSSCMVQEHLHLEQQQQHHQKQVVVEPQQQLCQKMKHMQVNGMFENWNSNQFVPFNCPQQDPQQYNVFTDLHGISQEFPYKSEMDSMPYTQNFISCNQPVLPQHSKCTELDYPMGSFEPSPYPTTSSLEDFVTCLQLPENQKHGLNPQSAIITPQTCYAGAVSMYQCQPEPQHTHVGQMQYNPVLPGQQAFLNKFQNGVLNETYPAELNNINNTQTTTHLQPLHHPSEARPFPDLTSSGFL

On to `COC(=O)C1CCC(C(=O)OC)CC1` (configuration not stated), for which the molecule was called inactive in assay [1], in assay [2], in assay [3], in assay [4], in assay [5] and in assay [6]. Further, the call in assay [7], in assay [8], in assay [9] and in [10] was inactive.
`O=S(=O)(O)C(F)(F)C(F)(F)C(F)(F)C(F)(F)C(F)(F)C(F)(F)C(F)(F)F`: the outcome in assay [1], in assay [2], in [4], in assay [5], in assay [6] and in assay [7] was inactive. In addition, the call in [8], in assay [9] and in [10] was inactive. The AC50 in assay [3] is 70.3 µM (active) and 50 µM (active); in assay [5], 29.7 µM (active); in assay [7], 100 µM (active); in assay [9], 100 µM (active).
Regarding `C=CC(=O)OCC(F)(F)C(F)(F)C(F)(F)C(F)(F)C(F)(F)C(F)(F)C(F)(F)F`, the call in [1], in assay [2], in assay [3], in [4], in [5] and in assay [6] was inactive. Further, the result in [7], in [8] and in assay [9] was inactive. The AC50 in assay [10] was 12.1 µM (active).
For `FC(F)(F)C(F)(F)C(F)(F)C(F)(F)CCI`, the molecule was called inactive in assay [1], in [2], in [3], in [4], in assay [5] and in assay [6]. The call in assay [7], in [8], in [9] and in [10] was inactive. For the same molecule, in assay [6], the AC50 is 43.5 µM (active).
Regarding `CCCCCCCCC(F)(F)C(F)(F)C(F)(F)C(F)(F)C(F)(F)C(F)(F)F`, the outcome in assay [1], in assay [2], in assay [3], in assay [4], in [5] and in assay [6] was inactive. The molecule was classed as inactive in assay [7], in assay [8], in [9] and in assay [10].
For `CCCCOc1ccc(N)cc1`, the outcome in [1], in assay [2], in assay [3], in assay [4], in assay [5] and in assay [6] was inactive. The result in assay [7], in [8], in [9] and in [10] was inactive.
Turning to `OC[C@@H](O)[C@@H](O)[C@H](O)[C@@H](O)CO`, the call in [1], in [2], in assay [3], in assay [4], in assay [5] and in assay [6] was inactive. The molecule was classed as inactive in assay [7], in assay [8], in assay [9] and in assay [10].
Regarding `O=C(O)C(F)(OC(F)(F)C(F)(OC(F)(F)C(F)(F)C(F)(F)F)C(F)(F)F)C(F)(F)F` (configuration not stated), the outcome in assay [1], in assay [2], in [3], in [4], in assay [5] and in assay [6] was inactive. The molecule was called inactive in assay [7], in assay [8], in assay [9] and in [10].
Consider `Cc1cc(C)cc(O)c1`, for which the outcome in assay [1], in assay [2], in [3], in assay [4], in assay [5] and in [6] was inactive. For the same molecule, the molecule was classed as inactive in assay [7], in assay [8], in assay [9] and in [10].
For `Cc1ccc(S(=O)(=O)NCl)cc1`, the outcome in assay [1], in assay [2], in assay [3], in assay [4], in assay [5] and in assay [7] was inactive. Moreover, the result in assay [8] and in assay [9] was inactive. The AC50 in assay [6] is 66.9 µM (active) and 61.9 µM (active).
For `O=S(=O)(O)c1ccc2ccccc2c1`, the outcome in [1], in assay [2], in assay [3], in assay [4], in assay [5] and in assay [7] was inactive. For the same molecule, the result in assay [8] and in assay [9] was inactive. In assay [6], the AC50 is 42.7 µM (active) and 40.3 µM (active).
For `C=C(C)C(=O)OCC(F)(F)C(F)(F)C(F)(F)F`, the result in assay [1], in assay [2], in assay [3], in assay [4], in assay [5] and in assay [6] was inactive. Besides, the molecule was called inactive in assay [7], in [8], in [9] and in assay [10].
As to `FC(F)(F)C(F)(F)C(F)(F)C(F)(F)C(F)(F)C(F)(F)C(F)(F)C(F)(F)CCS`, the outcome in [1], in assay [2], in assay [3], in [4], in assay [5] and in [6] was inactive. Moreover, the molecule was called inactive in assay [7], in assay [8], in assay [9] and in assay [10].
Consider `N=C(N)C(F)(F)C(F)(F)C(F)(F)C(F)(F)C(F)(F)C(F)(F)C(F)(F)F`, for which the result in assay [1], in assay [2], in [4], in [6], in [8] and in [9] was inactive. Also, the result in assay [10] was inactive. Further, the AC50 in [3] was 111 µM (active); in assay [5] it was 211 µM (active); in assay [7], 150 µM (active).
As for `Nc1ccc(Oc2cccc(Oc3ccc(N)cc3)c2)cc1`, the result in assay [1], in [3], in assay [6], in assay [7], in [8] and in assay [9] was inactive. The call in [10] was inactive. Also, the AC50 in assay [2] is 145 µM (active); in assay [4], 45.1 µM (active); in [5], 25.4 µM (active).
Turning to `NC(=O)C(F)(F)C(F)(F)C(F)(F)C(F)(F)F`, the call in assay [1], in [2], in assay [3], in assay [4], in assay [5] and in assay [6] was inactive. Besides, the call in [7], in [8], in [9] and in [10] was inactive.
As to `C=C(C)C(=O)OCC(F)(F)C(F)(F)C(F)(F)C(F)(F)C(F)(F)C(F)(F)C(F)(F)F`, the result in [1], in assay [2], in assay [3], in assay [4], in assay [5] and in assay [6] was inactive. The molecule was classed as inactive in assay [7], in assay [8], in assay [9] and in assay [10].
On to `COC(OC(C)=O)c1ccccc1` (configuration not stated), for which the call in assay [1], in assay [2], in assay [3], in assay [4], in assay [5] and in assay [6] was inactive. Besides, the outcome in assay [7], in assay [8], in [9] and in assay [10] was inactive.
As to `CC(C)(C)c1ccc(OC2CCCCC2O)cc1` (configuration not stated), the molecule was called inactive in [1], in [2], in assay [3], in assay [5], in assay [6] and in assay [8]. The result in assay [10] was inactive. Also, the AC50 in assay [4] is 48.8 µM (active); in assay [7] it was 24.5 µM (active); in assay [9], 42.4 µM (active).
On to `O=C(O)C(F)(F)C(F)(F)C(F)(F)C(F)(F)C(F)(F)C(F)(F)C(F)(F)C(F)(F)C(F)(F)C(F)(F)C(F)(F)C(F)(F)C(F)(F)F`, for which the call in [1], in [2], in assay [3], in assay [4], in [5] and in assay [6] was inactive. For the same molecule, the result in assay [8], in assay [9] and in assay [10] was inactive. Moreover, the AC50 in [7] is 42.8 µM (active).

The record behind these values is PubChem BioAssay (EPA / NIEHS).
